# In the supplement of paper PMC6555819:
# Assays:
# Assay in all cases: PBM binding z-score (relative to random genomic background probes); higher = stronger binding; sequences stand for … in GC…GCGATTGACAGCGTAGAATGAAGG
# [1] = system: FXR:RXRa (NR concentration 270 nM, RXRa partner concentration 90 nM)
# In short: (§1)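 For binding z-scores, the reference was random background probes on custom Agilent 4×180K protein-binding microarrays. These arrays were incubated 1 h with ligand-free nuclear receptor dimers in PBS pH 7.4, 2% milk, 0.02% Triton X-100, 1 mM DTT, 0.2 mg/mL BSA and 0.4 mg/ml salmon testes DNA. Fluorescence was scanned after antibody detection of each partner (one per run) and regression-normalized.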
# [2] = system: LXRa:RXRa (NR concentration 270 nM, RXRa partner concentration 90 nM)
# In short: as §1
# [3] = system: LXRa homodimer (NR concentration 270 nM)
# In short: as §1
# [4] = system: LXRb:RXRa (NR concentration 270 nM, RXRa partner concentration 90 nM)
# In short: as §1
# [5] = system: LXRb homodimer (NR concentration 270 nM)
# In short: as §1
# [6] = system: PPARa:RXRa (NR concentration 270 nM, RXRa partner concentration 90 nM)
# In short: as §1
# [7] = system: PPARg:RXRa (NR concentration 180 nM, RXRa partner concentration 90 nM)
# In short: as §1
# [8] = system: PPARg:RXRa 270nM:90nM, anti-RXR (NR concentration 270 nM, RXRa partner concentration 90 nM)
# In short: as §1
# [9] = system: PPARg:RXRa 30nM:10nM, anti-RXR (NR concentration 30 nM, RXRa partner concentration 10 nM)
# In short: as §1
# [10] = system: PPARg:RXRa 90nM:30nM, anti-RXR (NR concentration 90 nM, RXRa partner concentration 30 nM)
# In short: as §1
# [11] = system: PPARg:RXRa DBDmut IVT, anti-RXR (DBD mutation: RXRa K156A/R161A, NR concentration 270 nM, RXRa partner concentration 90 nM)
# In short: as §1
# [12] = system: PPARg:RXRa IVT, anti-PPARg (NR concentration 270 nM, RXRa partner concentration 90 nM)
# In short: as §1
# [13] = system: PPARg DBDmut:RXRa IVT, anti-PPARg (DBD mutation: PPARg1 K132A/R137A, NR concentration 270 nM, RXRa partner concentration 90 nM)
# In short: as §1
# [14] = system: PPARg DBDmut IVT, anti-PPARg (DBD mutation: PPARg1 K132A/R137A, NR concentration 270 nM)
# In short: as §1
# [15] = system: PPARg homodimer (NR concentration 180 nM)
# In short: as §1
# [16] = system: PXR:RXRa (NR concentration 270 nM, RXRa partner concentration 90 nM)
# In short: as §1
# [17] = system: PXR homodimer (NR concentration 270 nM)
# In short: as §1
# [18] = system: RARa:RXR (NR concentration 270 nM, RXRa partner concentration 90 nM)
# In short: as §1
# [19] = system: RARa homodimer (NR concentration 270 nM)
# In short: as §1
# [20] = system: RARb:RXRa (NR concentration 270 nM, RXRa partner concentration 90 nM)
# In short: as §1
Sequence,PBM binding z-score [1],PBM binding z-score [2],PBM binding z-score [3],PBM binding z-score [4],PBM binding z-score [5],PBM binding z-score [6],PBM binding z-score [7],PBM binding z-score [8],PBM binding z-score [9],PBM binding z-score [10],PBM binding z-score [11],PBM binding z-score [12],PBM binding z-score [13],PBM binding z-score [14],PBM binding z-score [15],PBM binding z-score [16],PBM binding z-score [17],PBM binding z-score [18],PBM binding z-score [19],PBM binding z-score [20]
GCTAGCAGGCCATTTGGATCACTCAATGACGGGC,-0.129,-0.387,-0.841,-0.881,-0.721,-0.45,0.511,-0.386,-0.566,-0.739,0.765,0.13,-0.26,-0.878,-0.828,-0.802,-0.249,-0.562,-0.338,0.151
GATACAGGGTCAGCTAGAGGCCAGATTATGGAAA,4.25,2.85,-0.166,2.68,-0.373,4.42,3.59,3.18,0.899,1.88,0.866,2.23,0.547,-0.0092,1.91,3.24,-0.0885,4.03,0.518,4.12
TTACCAAGGTGAAGGTCGTTAATCCCTCTGTAGA,1.32,1.12,-0.236,1.22,-0.624,2.49,2.65,3.89,1.82,3.43,1.67,3.05,-0.743,-0.257,0.621,1.28,0.0227,1.65,-0.0474,1.98
CCGCCTGGGGCATAAGGTTACCATAAGCCAGCCC,0.396,2.13,-0.0987,0.843,-1.3,1.3,0.507,0.996,-0.661,0.461,-0.446,-0.147,-2.09,-2.48,0.35,0.37,-0.511,1.52,-0.89,1.68
ATCTCTAGGAAAGACTCAGTTCAGTGAAGAACGC,0.193,0.324,0.437,0.164,0.531,-0.385,-0.00135,-0.209,-0.24,-0.119,-0.0594,-0.318,0.245,0.852,0.978,0.737,1.37,0.199,0.964,0.144
AGAATGAGGTTACCAAAGATAAGGGAAACGCTTG,1.56,1.65,-0.398,1.2,-0.13,3.46,2.87,2.43,0.9,1.9,3.63,3.34,0.848,0.91,1.01,0.851,0.109,1.68,0.445,1.73
CAAACTATGTCACGAAAGGTCAAAGTCGAATGAC,5.77,6.78,6.81,6.18,2.79,6.44,6.17,5.88,3.01,4.94,5.09,5.93,3,0.957,3.47,6.07,2.12,6.01,2.87,4.92
CCTGCTAAGTCATGGTCAGCTAATCTACAGTATG,-0.197,-0.105,-0.185,-0.137,-0.307,-0.22,-0.135,-0.368,-0.358,-0.204,0.985,-0.177,-0.766,-0.271,0.146,-0.158,-0.39,-0.0535,-0.167,0.586
TCTTGTAGATCAAGCAGGTTAAGAATGCCTGAGT,0.16,0.304,-0.202,0.114,-0.543,0.658,-0.22,1.1,2.61,1.83,1.49,0.313,-0.142,0.577,-0.335,0.291,-0.153,0.248,-0.193,0.0521
CCGAGTAGGTTATCGGGCATTCAGGCAACGGTGA,0.12,0.322,0.154,-0.0205,-0.739,1.32,1.8,2.7,0.915,1.54,2.93,2.72,-1.04,-1.21,0.257,-0.121,-0.43,0.241,0.0766,0.742
TTACCAAGGTGAGCGGAGGTCGTTGATCCAACTC,1.38,1.36,-0.4,0.829,-1.16,1.81,0.414,1.19,0.0694,0.605,1.19,2.32,-0.403,-0.114,-0.196,4.22,0.00572,1.51,-1.17,1.92
ACTATTAGTTGACTTAGGGGAACCGATACGACGC,0.255,0.123,0.277,0.421,1.27,0.0304,0.951,0.244,0.351,0.326,1.27,0.41,1.51,1.41,0.783,0.271,0.621,0.648,1.36,0.217
GCAGACAGGTGAAACGCAGGTAACTCCGGGTGGC,-0.276,0.017,-0.496,-0.36,-1.37,0.805,0.312,0.0906,-0.41,-0.188,0.8,0.556,0.467,-0.826,-0.848,-0.493,-0.692,0.064,-0.954,0.484
AGAATGAGGTTAAGATCTGGGAAACAGAATACAT,1.95,1.82,-0.135,1.51,-0.0689,3.64,2.13,2.39,0.969,1.84,2.76,3,1.23,0.832,0.543,1.03,0.115,1.69,0.301,1.9
